Experimental data: PubChem BioAssay
Potency and affinity values are given separately. A number with no mark means an inactive call. How the calls were made is not given here.

Assay: A2780 cell killing – plate reader, dry powder samples, cytotoxicity control, dose response (AID 743046);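 further: 0% = neutral control wells and -100% = cytotoxic reference compound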
Conditions: A2780 ovarian cancer cytotoxicity; series mostly up to 35 µM; activity change, negative = cytotoxicity: at the top concentration

Row | Structure (SMILES) | activity change, negative = cytotoxicity
1 | C[C@H]1CCCCO[C@H](CN(C)C(=O)C2CCCCC2)[C@@H](C)CN([C@@H](C)CO)C(=O)c2cc(NC(=O)Nc3ccc(F)cc3)ccc2O1 | -1.15%
2 | COc1ccc(S(=O)(=O)N(C)C[C@H]2OCCCC[C@H](C)Oc3ccc(NS(=O)(=O)c4ccc(F)cc4)cc3C(=O)N([C@@H](C)CO)C[C@@H]2C)cc1 | -5.96%
3 | C[C@@H]1CN([C@H](C)CO)C(=O)c2cc(NC(=O)Nc3ccc(C(F)(F)F)cc3)ccc2O[C@@H](C)CCCCO[C@@H]1CN(C)C(=O)c1ccccc1 | 21.3% [at 16 µM]
4 | C[C@H](CO)N1C[C@H](C)[C@@H](CN(C)C(=O)C2CCCCC2)OCCCC[C@H](C)Oc2ccc(NS(=O)(=O)c3ccc(Cl)cc3)cc2C1=O | 3.02%
5 | Cc1ccc(S(=O)(=O)N(C)C[C@@H]2Oc3cc(C#Cc4ccncc4)ccc3S(=O)(=O)N([C@H](C)CO)C[C@H]2C)cc1 | -20.4%
6 | CN1c2ccc(-c3ccccc3)cc2[C@H]2[C@H](CCN2C(=O)NC2CCCCC2)[C@@H]1CO | -34%
7 | COc1cccc(S(=O)(=O)N2C[C@@H]3N[C@H](C2)C3c2ccc(/C=C/c3ccccc3)cc2)c1 (stereo partly specified) | 9.2%
8 | O=C(/C=C/c1ccccc1)Nc1cccc(C(=O)O)c1 | -8.08% [at 50 µM]
9 | COc1ccc(S(=O)(=O)Nc2ccc3c(c2)C(=O)N([C@H](C)CO)C[C@H](C)[C@H](CN(C)Cc2ccc(C(F)(F)F)cc2)OCCCC[C@H](C)O3)cc1 | -24.6%
10 | Cc1ccc(S(=O)(=O)N(C)C[C@@H]2Oc3cc(C#Cc4ccncc4)ccc3S(=O)(=O)N([C@H](C)CO)C[C@@H]2C)cc1 | -6.02%
11 | Cc1ccc(S(=O)(=O)Nc2ccc3c(c2)nc(CCN2CCCC2)n3C)cc1 | 37.9% [at 50 µM]
12 | Cc1ccc(S(=O)(=O)Nc2ccc3c(c2)CC(=O)N([C@@H](C)CO)C[C@H](C)[C@@H](CN(C)C(=O)Nc2ccc(C(F)(F)F)cc2)O3)cc1 | -4.86%
13 | O=C(NCCc1ccccc1)c1ccc2c(c1)OCCCO2 | -64.7% [at 50 µM]
14 | CC(C)CC#Cc1ccc2c(c1)O[C@H](CN(C)Cc1ccc(C(=O)O)cc1)[C@@H](C)CN([C@H](C)CO)S2(=O)=O | 7.97%
15 | O=S(=O)(c1ccccc1F)N1CC[C@@H]2[C@H]1c1cc(-c3cccc(F)c3)ccc1N[C@@H]2CO | 17.5%
16 | O=C1/C(=C/c2ccccc2F)SC(=S)N1CC(=O)N1CCCCC1c1cccnc1 (stereo unspecified) | 24% [at 50 µM]
17 | C[C@H](CO)N1C[C@H](C)[C@@H](CN(C)Cc2ccc(Cl)c(Cl)c2)Oc2ccc(NS(=O)(=O)c3ccccc3)cc2CC1=O | 12.5%
18 | O=C(Nc1ccc(F)cc1)N1CCCCN2[C@@H](CO)[C@@H](c3ccc(C#Cc4ccccc4)cc3)[C@@H]2C1 | 2.3% [at 16 µM]
19 | C[C@@H]1CN([C@H](C)CO)C(=O)c2cc(NC(=O)Nc3ccccc3)ccc2O[C@@H](C)CCCCO[C@@H]1CN(C)Cc1ccc(C(F)(F)F)cc1 | 28%
20 | Cc1ccc(-c2csc(NC3OC(=O)c4ccccc43)n2)cc1 (stereo unspecified) | -24.4% [at 50 µM]
21 | CN(C)CCN(C(=O)/C=C/c1cccs1)c1nc2c(F)cc(F)cc2s1 | -3.5% [at 50 µM]
22 | Cc1noc(C)c1S(=O)(=O)Nc1ccc2c(c1)C(=O)N([C@H](C)CO)C[C@H](C)[C@@H](CN(C)C(=O)Nc1ccc(C(F)(F)F)cc1)OCCCC[C@H](C)O2 | -33.8%
23 | Cc1ccc(S(=O)(=O)Nc2ccc3c(c2)C(=O)N([C@@H](C)CO)C[C@@H](C)[C@H](CN(C)Cc2ccc(C(F)(F)F)cc2)OCCCC[C@H](C)O3)cc1 | -20.7%
24 | COc1ccccc1C#Cc1ccc2c(c1)O[C@H](CN(C)Cc1cccnc1)[C@H](C)CN([C@@H](C)CO)S2(=O)=O | -16.6%

Assay: OVCAR8 cell viability loss – plate reader, dry powder samples, PAX8 project, dose response (AID 743197)
Conditions: series mostly up to 35 µM; activity change, negative = cytotoxicity: at the top concentration

Row | Structure (SMILES) | activity change, negative = cytotoxicity
25 | C[C@H]1CCCCO[C@H](CN(C)C(=O)C2CCCCC2)[C@@H](C)CN([C@@H](C)CO)C(=O)c2cc(NC(=O)Nc3ccc(F)cc3)ccc2O1 | -13.8%
26 | C[C@H](CO)N1C[C@H](C)[C@@H](CN(C)C(=O)C2CCCCC2)OCCCC[C@H](C)Oc2ccc(NS(=O)(=O)c3ccc(Cl)cc3)cc2C1=O | -11.2%
27 | CO[C@@H]1CN(C)C(=O)c2cc(NC(=O)c3ccc(-c4ccccc4)cc3)ccc2OC[C@H](C)NC[C@H]1C | -14.1% [at 30 µM]
28 | Cc1ccc(S(=O)(=O)N(C)C[C@@H]2Oc3cc(C#Cc4ccncc4)ccc3S(=O)(=O)N([C@H](C)CO)C[C@@H]2C)cc1 | -15%
29 | Cc1ccc(S(=O)(=O)Nc2ccc3c(c2)CC(=O)N([C@@H](C)CO)C[C@H](C)[C@@H](CN(C)C(=O)Nc2ccc(C(F)(F)F)cc2)O3)cc1 | 6.62%
30 | CC(C)CC#Cc1ccc2c(c1)O[C@H](CN(C)Cc1ccc(C(=O)O)cc1)[C@@H](C)CN([C@H](C)CO)S2(=O)=O | 1.7%
31 | O=C(Nc1ccc(F)cc1)N1CCCCN2[C@@H](CO)[C@@H](c3ccc(C#Cc4ccccc4)cc3)[C@@H]2C1 | -31.3%
